TIM10 inh – inhibits growth of TIM10 yeast strain. inhibition, % at 10 µM. S. cerevisiae TIM10 strain growth, BacTiter-Glo luminescence, 24 h. 330,000 tested, 1.4% active;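 active means inhibition of 40% or more at the single tested concentration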;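 further: wild-type TIM10 isogenic control strain grown at permissive 25 °C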
V-ATPase pH – alters yeast V-ATPase proton transport; S. cerevisiae, pHLuorin cytosolic pH fluorescence; response, % at 10 µM; 350,000 tested, 0.37% active; AID 504577; in the data active means response mostly above about 7.3%, no sharp cut-off; inactive means mostly below about 5.4%; further: actives read high
NLRP3 yeast inh – inhibitors of NALP3 inflammasome in yeast; 330,000 tested, 0.39% active; Yeast reconstituted NLRP3/ASC/caspase-1, beta-gal luminescence, 24 h; inhibition, % at 10 µM;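 active means inhibition of 50% or more; inactive means inhibition below 50%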;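 further: plate controls were induced DMSO wells for no effect and uninduced yeast grown without galactose for full effect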
tim23-1 inh – inhibits growth of tim23-1 mutant yeast. S. cerevisiae tim23-1 growth, BacTiter-Glo luminescence, 24 h. inhibition, % at 20 µM. 330,000 tested, 1.3% active. AID 463212;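 active means growth inhibition of the mutant yeast at or above 50%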;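 further: temperature-sensitive mutant grown at 25 °C; plate controls were DMSO-treated mutant yeast for no effect and medium wells lacking yeast for full effect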
NALP1 yeast inh – blocks the NALP1 inflammasome reconstituted in yeast. S. cerevisiae NALP1/ASC/caspase-1 growth, X-gal OD620, 72 h. inhibition, % at 10 µM. 280,000 tested, 0.61% active. AID 2071; in the data active means inhibition mostly above about 24%, no sharp cut-off; inactive means mostly below about 32%
tim10-1 inh – tim10-1 yeast growth inhibition. AID 463190. inhibition, % at 20 µM. 330,000 tested, 2.2% active. S. cerevisiae tim10-1 ts strain growth, BacTiter-Glo, 24 h;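 active means inhibition of at least 40%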;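 further: mutant grown at 25 °C; 0% = DMSO wells with yeast and 100% = wells holding no yeast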
V-ATPase pH SP – modulates yeast V-ATPase proton transport; shares compounds with V-ATPase pH; S. cerevisiae pHLuorin cytosolic pH; response, % at 10 µM; 980 tested, 2% active; AID 602197; in the data active means response above about 24%;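 further: plate controls were vehicle wells for no effect and positive control wells for full effect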
Active calls of the source: *; nt = not tested or not shown. Shown are actives, neighbours in structure and some others; about 4.2% of the full set was active somewhere.

SMILES	TIM10 inh	V-ATPase pH	NLRP3 yeast inh	tim23-1 inh	NALP1 yeast inh	tim10-1 inh	V-ATPase pH SP
COc1ccc(N(CC(=O)Nc2cccc3ccccc23)S(C)(=O)=O)cc1	-4	8.5*	9	9	0	16	-1
Cc1cccc(C2=NN(c3ccc(Br)cc3)[C@@H](C(=O)N3CCOC3=O)[C@@H]2c2ccc(Cl)cc2)c1	10	-1	nt	40	nt	18	nt
COc1ccc(CC(=O)N2CC(=O)N(CCc3ccccc3)C(=O)C2)cc1	10	8.7*	7	33	5	38	-1
O=C(Nc1ccncc1)Nc1cccc(Cl)c1Cl	-76	-1	14	-18	12	-12	nt
CN(C)CCNC(=O)c1cccc(S(=O)(=O)Nc2ccc(F)cc2)c1	-15	6.2*	-11	-7	-2	10	1
COc1ccc(NC(=O)CN(C)S(=O)(=O)c2ccc3c(c2)CCC(=O)N3)c(OC)c1	-4	0	-5	6	-7	13	nt
COc1ccc(OC)c(NC(=O)c2ccc(OC3CSC3)cc2)c1	19	13*	17	29	-2	35	-2
CN1/C(=C\C(=S)NC(=O)c2ccc([N+](=O)[O-])cc2)C(C)(C)c2ccccc21	9	13*	23	-3	12	12	0
Cc1ccc(C(=O)CCC(=O)N2CCN(c3ccccc3O)CC2)cc1	-19	11*	24	-6	nt	-4	-3
C=CCn1c(SCc2cccc(C#N)c2)nnc1-c1ccccc1O	8	1	-6	34	21	19	nt
O=C(Cc1n[nH]c(=O)c2ccccc12)OCC(=O)c1ccc2c(c1)OCCO2	-5	12*	16	32	20	26	-1
CCCOC(=O)c1cc(=O)[nH]c2ccccc12	-12	-2	21	-5	6	20	nt
COc1ccc(O)c(CN2CCC(n3nccc3NC(=O)c3ccccc3Cl)CC2)c1	-1	9.2*	21	2	-6	-12	2
CN(C(=O)c1cccc(NC(=O)Cc2ccc(NC(=O)C3CCN(C(=O)CCc4ccccc4)CC3)cc2)c1)C1CCCCC1	nt	7.7*	nt	nt	nt	nt	0
O=C(NN=Cc1ccc([N+](=O)[O-])cc1)c1ccncc1	nt	-5	nt	nt	nt	nt	nt
Cc1ccccc1CN(C)C(C)C(=O)Nc1ccccc1F (configuration not stated)	-10	1	7	7	-5	-17	nt
CCCCCC(=O)N1C[C@H](n2cc(-c3ccc(F)cc3)nn2)[C@@H](O)C[C@@H]1c1ccc(C)cc1	nt	6.8*	nt	nt	nt	nt	-1
O=C(Nc1ccccc1C(F)(F)F)N1CCN(C(c2ccccc2)c2ccccc2)CC1	27	1	3	21	18	17	nt
Brc1ccc(C2Nc3cccc4cccc(c34)N2)cc1	nt	8	nt	nt	nt	nt	nt
O=C(NCCO)c1cc2c([nH]c3ccccc32)c(-c2ccc(F)cc2)n1	29	1	7	34	2	29	nt
COc1cccc(N2C(=O)c3ccncc3C2=O)c1	-18	12*	10	-8	8	15	-1
CC(=O)Oc1cc(O)c2c(=O)c(OC(C)=O)c(-c3ccc(OC(C)=O)c(OC(C)=O)c3)oc2c1	-2	2	14	7	nt	-1	nt
CC(=O)NCCSC(=O)c1ccc(F)cc1	-5	-2	14	-2	7	6	0
Cc1ccc(/C=C2\S/C(=N/S(=O)(=O)c3cccs3)NC2=O)cc1	11	21*	3	4	-2	2	1
COc1cc2ccccc2cc1C(=O)N/N=C/c1cccnc1	-20	21*	9	25	17	-9	3
SMILES	TIM10 inh	V-ATPase pH	NLRP3 yeast inh	tim23-1 inh	NALP1 yeast inh	tim10-1 inh	V-ATPase pH SP
O=c1[nH]c(CN2CCN(c3ccccc3O)CC2)nc2ccccc12	4	14*	21	16	16	16	0
CCOC(=O)C1CCCN(S(=O)(=O)c2ccc(Br)s2)C1 (configuration not stated)	-4	1	31	23	36	23	nt
CCCCN1C(=O)NC(NC(=O)c2ccco2)(C(F)(F)F)C1=O (configuration not stated)	-1	4	2	8	0	14	nt
CSc1ccccc1NC(=O)CN(C)S(=O)(=O)c1ccc(F)cc1	4	-2	16	18	-17	12	nt
COc1cccc2c1nc(C)c1cc(C)oc12	6	11*	-5	17	20	21	-4
CCCC(=O)Nc1ccc(NC(=O)c2ccccc2)nc1	4	-1	-11	8	nt	-5	nt
Cc1cc2c(cc(C(=O)NCCCN3CCOCC3)n2Cc2ccc(Cl)cc2)o1	8	-3	-5	13	nt	13	nt
O=C1C=CC(=Nc2ccc3c(c2)Cc2cc(F)ccc2-3)O1	nt	12	nt	nt	nt	nt	100*
Cn1c(CC(=O)Nc2ccc(Cl)c(Cl)c2)n[nH]c1=S	-5	-4	12	1	0	-2	nt
Nc1cnn(C2OC(CO)C(O)C2O)c(=O)n1 (configuration not stated)	3	7.8*	7	-7	14	-6	3
O=C(NCCC1=CCCCC1)c1cc2ccccc2oc1=O	28	10*	8	30	-7	33	3
O=C(CSc1nnc(NC(=O)c2ccccc2[N+](=O)[O-])s1)NCC1CCCO1 (configuration not stated)	4	1	5	-8	12	-4	nt
Cc1cc(C)c2c(CC(=O)N(CCC#N)Cc3cccnc3)coc2c1	11	2	-1	20	nt	15	nt
NNC(=O)COc1cccc(C(F)(F)F)c1	-1	12*	9	3	15	2	3
CCOc1ccc(C(=O)c2ccncc2)cc1	-10	2	8	9	4	1	nt
Cc1ccc(-c2cc(C(=O)NCCN3CCOCC3)no2)cc1	-8	0	-5	3	3	-4	nt
Cn1c(=O)oc2cc(S(=O)(=O)Nc3ccc(F)cc3)ccc21	-11	7.4*	6	-1	6	-2	1
O=C(Nc1cccc(C(=O)O)c1)/C(=C\c1ccc2c(c1)OCO2)NC(=O)c1ccc(Br)o1	-18	7.5*	4	11	-6	20	4
C/C(=N\Nc1ccccn1)c1cccs1	9	21*	-1	-4	1	16	3
Cc1nonc1C(=O)N/N=C/c1ccc([N+](=O)[O-])o1	28	2	31	34	10	23	nt

Screening results deposited in PubChem BioAssay by several laboratories.
